IMPase inh: qHTS Assay for Identifying the Cell-Membrane Permeable IMPase Inhibitors | 120,000 tested, under 10 active | CHO-M1 cells, IP1 accumulation, HTRF TR-FRET ratio | inhibition (IP1 accumulation), % at 46.1 µM | AID 901, 2007 | Inositol monophosphatase 1 (Rattus norvegicus), P97697; active = well fitted curve in the direction sought with a large enough effect in the signal ratio, not every such curve was filed as active; inconclusive = small, poorly fitted or top-dose-only effect, or a change in a side signal; inactive = no such curve, though single readings can be large or run the other way; the % refers to the signal ratio;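 also: cells stimulated with carbachol in lithium chloride buffer; plate controls were DMSO basal wells for no effect and reference inhibitor wells for full effect; higher means more IMPase inhibition seen as more IP1 and lower FRET ratio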
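Measured: the HTRF emission ratio (665/620 nm) plus the 620 nm donor channel, each fitted to the Hill equation to give AC50. Cells were CHO-M1 given compounds up to 46 uM and a 30 min carbachol stimulation at 37C.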
15-hLO-2 inh: qHTS Assay for Inhibitors of 15-hLO-2 (15-human lipoxygenase 2); 110,000 compounds, 0.56% hits; Polyunsaturated fatty acid lipoxygenase ALOX15B (Homo sapiens), O15296; Potency, µM (titrated, usually from 57.1 µM), for inactives: at the highest dose activity change, negative = inhibition, hits mostly inhibitors; AID 881, 2007; purified 15hLO-2, xylenol orange hydroperoxide absorbance; also: potency is read from the fitted curve at half-maximal effect; nearly all actives have a fitted effect of over 60% in size
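Screening format was qHTS against 50 nM purified 15hLO-2 in Hepes pH 7.5 with detergent. Activity follows hydroperoxide formation from 45 uM arachidonic acid, measured as 573:405 nm absorbance ratio of the ferric-xylenol orange complex.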
IMPase Li inh: qHTS Assay for Identifying the Cell-Membrane Permeable IMPase Inhibitors: Potentiation with Lithium; 210,000 compounds, 0.35% hits; CHO-M1 cells, IP1 TR-FRET (IP-One), carbachol + lithium; Potency, µM (series often up to 59.4 µM), for the others: at the top dose activity, negative = IMPase inhibition, usual class: inhibitors; AID 1457, 2008;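 also: IP1 builds up when IMPase is blocked and the TR-FRET signal falls; potency is read from the fitted curve at half-maximal effect; plate controls were basal vehicle for no effect and high inhibitor control for full effect; nearly all actives have a fitted effect of over 50% in size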
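CHO cells stably expressing M1 receptor (2000/well, cultured 16–30 h) treated 30 min at 37C with compound plus low lithium. Cytosolic IP1 by TR-FRET (665/620 ratio and 620 channel) after 10 min lysis; AC50 by Hill fit.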
PNC assembly inh: High Content Assay for Compounds that inhibit the Assembly of the Perinucleolar Compartment. PC3M PTB-GFP, PNC prevalence imaging, 16 h; stronger effect = lower value. activity change (PNC), negative = inhibition, % at 10 µM. 140,000 compounds, 3.1% hits;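 active = readout at or below -70, meaning at least 70% loss of cells showing the perinucleolar compartment, a nuclear body marking cancer cells; inconclusive = readout between -30 and a set limit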;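 also: plate controls were DMSO wells for no effect and camptothecin positive control wells for full effect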
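Read-out is percentage of cells bearing a perinucleolar compartment, from automated 20x imaging of fixed, Hoechst-stained PC3M PTB-GFP cells. Cells were seeded 4 h, then exposed 16 h to compound (23 nl of library stock) in duplicate plates.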
12-hLO inh: qHTS Assay for Inhibitors of 12-hLO (12-human lipoxygenase) | Polyunsaturated fatty acid lipoxygenase ALOX12 (Homo sapiens), P18054 | purified 12-hLO, xylenol orange hydroperoxide absorbance | Potency, µM (highest dose often 57.1 µM), inactives show at the top dose activity change, negative = inhibition, usual class: inhibitors | 150,000 compounds, 0.12% hits | AID 1452, 2008; also: potency is read from the fitted curve at half-maximal effect; nearly all actives have a fitted effect of over 55% in size
Target sequence (P18054 whole entry, looked up): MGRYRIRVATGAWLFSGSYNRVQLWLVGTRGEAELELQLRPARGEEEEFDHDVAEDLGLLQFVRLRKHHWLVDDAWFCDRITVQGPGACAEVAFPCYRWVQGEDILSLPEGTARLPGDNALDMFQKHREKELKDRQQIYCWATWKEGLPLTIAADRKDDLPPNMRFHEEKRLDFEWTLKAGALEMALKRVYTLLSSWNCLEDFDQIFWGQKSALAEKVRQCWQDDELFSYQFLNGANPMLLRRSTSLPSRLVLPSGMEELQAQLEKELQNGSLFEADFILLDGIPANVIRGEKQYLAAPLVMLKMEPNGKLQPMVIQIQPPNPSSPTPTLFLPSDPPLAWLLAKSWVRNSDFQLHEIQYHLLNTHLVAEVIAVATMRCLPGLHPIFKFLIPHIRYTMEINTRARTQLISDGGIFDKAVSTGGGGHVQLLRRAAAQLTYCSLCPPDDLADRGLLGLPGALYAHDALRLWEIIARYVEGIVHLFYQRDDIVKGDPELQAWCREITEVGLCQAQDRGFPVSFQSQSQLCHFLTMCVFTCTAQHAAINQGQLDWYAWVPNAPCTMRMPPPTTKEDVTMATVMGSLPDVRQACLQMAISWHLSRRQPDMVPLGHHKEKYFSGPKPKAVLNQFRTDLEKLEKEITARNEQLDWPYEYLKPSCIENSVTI
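150 nM 12hLO, 25 mM Hepes pH 7.0 + 0.01% Triton X-100; cpd preinc 15 min RT; 40 uM arachidonic acid, 30 min RT; Fe-XO 30 min; A573/A405 ratio as read-out.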
* hit, by the source's call; ? = inconclusive; / = no result given; [ ] = dose if it differs, or a comment. The full list was thinned out, with hits kept by preference. Unless noted, calls follow the shape of the dose curve; as a rule, active = well fitted curve in the direction sought with a large enough effect; inconclusive = small, poorly fitted or top-dose-only effect, or another doubt; inactive = no such curve, though single readings can be large; an effect the other way counts as inactive or inconclusive. Unless noted, % is scaled to controls: 0 for no effect and ±100 for the full control effect.

SMILES	IMPase inh	15-hLO-2 inh	IMPase Li inh	PNC assembly inh	12-hLO inh
O=C1/C(=C\c2ccco2)SC(=S)N1c1ccccc1	/	/	-4%	-5	-26%
Cc1ccc(NC(=S)NC(=O)c2ccc(-c3ccc(Cl)cc3)o2)c(O)c1	10	/	19%	?	-5%
O=c1c2ccccc2oc2nc(-c3ccco3)n(-c3ccccc3)c(=O)c12	-14	/	27%	2	-3%
CCn1c(CNc2ccc(OC)cc2)nnc1SCC(=O)Nc1ccc(F)cc1	16	/	3%	14	-5%
COc1ccc(CCNS(=O)(=O)c2ccc(C3CNC(=O)C3)cc2)cc1OC (stereo not given)	4	/	0%	-119*	0%
CCN(C(=O)COC(=O)CNC(=O)c1ccc2ccccc2c1)C1CCS(=O)(=O)C1 (stereo not given)	/	/	1%	/	/
Fc1ccccc1	/	-1%	4%	/	-4%
COC(=O)c1cn(CCOc2ccc(C)cc2)c2ccccc12	6	8%	5%[38.3 µM]	-82*	-11%
COC(=O)c1ccc(C(NC(=O)OCc2ccccc2)/C(F)=C/[C@@H](C)C(=O)NCc2ccc(-c3ccccc3)cc2)cc1 (stereo not given in full)	/	-15%	2%	-19	-2%
CCC(C)(C)n1nnnc1CN1CCC(NC(=O)c2ccccc2C)CC1	10	/	3%	-100*	0%
C/C(=C\C(=O)C(F)(F)F)Nc1ccc(C)cc1	/	/	-7%	?	1%
CCCn1c(C)nc2c(NC3CCCCC3)nc(C)nc21	/	29%	-7%	/	1%
CCOC(=O)CSc1nc(-c2ccccc2)nc2ccc(F)cc12	?	5%	10µM*	-24	-4%
COCCN1CN(S(=O)(=O)c2ccc(Cl)cc2)c2nc3ccccc3nc21	-2	-8%	1%[38.3 µM]	?	-9%
Nc1nc(SCC(=O)NCc2ccccc2)n[nH]1	0	-6%	5%[38.3 µM]	19	0%
O=C(Nc1ccc2oc(-c3ccc(F)cc3)nc2c1)c1ccccc1F	-14	-7%	-21%[38.3 µM]	-15	-1%
O=C(Nc1cccc(O)c1)c1ccc(Br)cc1	-11	-2%	19%[38.3 µM]	-128*	-5%
CCOC(=O)CN1C(=O)C(O)=C(C(C)=O)C1c1ccc([N+](=O)[O-])cc1 (stereo not given)	3	6%	-11%[38.3 µM]	-111*	12%
CCN(CC)c1nc2n(c(=O)n1)CCN2CC	0	-6%	9%[38.3 µM]	24	3%
CCC(=O)NC(c1cccs1)c1cc([N+](=O)[O-])c2cccnc2c1O (stereo not given)	/	/	-1%	44	2.8µM*
CCC(C)[C@H](NC(=O)Nc1ccc(C(C)=O)cc1)C(=O)OC (stereo not given in full)	-4	-10%	-7%[38.3 µM]	-82*	3%
CCN(C(=O)c1ccco1)c1nnc(-c2ccc(OC)cc2)s1	-7	/	-16%	-100*	5%
CCSc1nnc2c(n1)OC(c1ccc(OC)cc1OC)N(C(C)=O)c1ccccc1-2 (stereo not given)	4	/	/	/	/
O=C(c1ccc(Cc2nc3ccccc3[nH]2)cc1)N1CCCCC1	/	/	/	/	-1%
CCOc1ccccc1-c1nc(-c2ccc(-c3ccccc3)nc2OCC)no1	-9	/	/	/	/
SMILES	IMPase inh	15-hLO-2 inh	IMPase Li inh	PNC assembly inh	12-hLO inh
CC1=C(C(=O)Nc2ccccc2C)C2(CCCCC2)C(C(N)=O)C(=S)N1 (stereo not given)	/	/	-7%	-85*	-1%
S=C(NCCC(c1ccccc1)c1ccccc1)Nc1ccc(Cl)cc1	4	25µM*	11%[38.3 µM]	-18	?
CCOc1ccc(NC(=O)C2CC(=O)N(c3ccc(C(C)C)cc3)C2)cc1 (stereo not given)	6	/	/	/	/
Cc1cc(Cl)c(S(=O)(=O)NCc2ccncc2)cc1OCC(N)=O	2	-4%	30%[38.3 µM]	-13	1%
CCn1c(COc2ccccc2)nnc1SCC(=O)C(C)(C)C	1	-4%	-1%[38.3 µM]	-97*	-2%
CCOC(=O)CSc1nc(C)cc(C)n1	-9	4%	-2%[38.3 µM]	-28	1%
CCC(=O)N1CCN(c2ccc(Cl)cc2NC(=O)Cc2ccc(Cl)cc2)CC1	17	4%	15%[38.3 µM]	-82*	-2%
O=C1C(Nc2ccccc2)=C/C(=N/S(=O)(=O)c2cccs2)c2ccccc21	/	/	24%	-81*	3%
C/C=C/c1ccc(OCCCN2C(=O)NC(C)(C)C2=O)c(OC)c1	6	-8%	3%[38.3 µM]	-125*	-4%
O=C(Nc1c(C(=O)O)[nH]c2ccccc12)NC1CCCCC1	1	?	-12%[38.3 µM]	-100*	-5%
COc1ccc(-n2c(=O)c(-c3cccs3)nc3cnc(N(C)C)nc32)cc1	/	-8%	3%	/	/
COC(=O)c1cc2c(-c3ccccc3)c(C)c3ccccn3c-2c1C(=O)OC	?	4%	-19%[38.3 µM]	17	1%
CO[C@H]1/C=C/O[C@@]2(C)Oc3c(C)c(O)c4c(O)c(c(/C=N/N5CCN(C)CC5)c(O)c4c3C2=O)NC(=O)/C(C)=C\C=C\[C@H](C)[C@H](O)[C@@H](C)[C@@H](O)[C@@H](C)[C@H](OC(C)=O)[C@@H]1C	/	?	27%	/	-17%
O=C(c1ccco1)N1CCN(c2ncccn2)CC1	6	3%	4%[38.3 µM]	-21	7%
Cc1cc([N+](=O)[O-])cc(C)c1OCC(=O)N/N=C/c1ccc(OC(=O)c2ccccc2)cc1	/	/	17%	-100*	-1%
COCCn1c(=O)c(-c2cccs2)nc2cnc(Oc3cccc(Cl)c3)nc21	/	-16%	15%	/	-12%
COc1ccc(C2C(C(C)=O)=C(O)C(=O)N2C)c(OC)c1 (stereo not given)	-3	7%	-8%[38.3 µM]	-127*	4%
Cc1cccc(NC(=O)CCc2ccc(C)o2)c1	-6	-2%	8%[38.3 µM]	-80*	3%
CC(C)C(=O)c1cn(CC(=O)NCc2ccc3c(c2)OCO3)c2ccccc12	-3	/	?	210	-10%
CCOC(=O)CSc1cn2c(n1)CCC2	5	/	1%	-100*	0%
Cc1cc(C)c(S(=O)(=O)Nc2cc(Cl)c3oc4c(c3c2)C(=O)CCC4)cc1C	5	/	/	/	/

Assay outcomes (PubChem BioAssay)
